Assay in all cases: NCI-60 one-dose screen, 48 h (100 = growth as untreated, 0 = no growth, -100 = all killed)
What all share (settings): 10 µM unless noted

Assay [1] relates to SK-MEL-2 melanoma.
The subject of assay [2] is EKVX NSCLC.
The test system of assay [3] is SN12C renal.
The test system of assay [4] is UO-31 renal.
Assay [5] concerns TK-10 renal.
Assay [6] concerns ACHN renal.
Assay [7] has as its system CAKI-1 renal.
Assay [8] has as its system A498 renal.
In assay [9] the test system is CCRF-CEM leukemia.
The subject of assay [10] is MOLT-4 leukemia.
Assay [11] concerns SR leukemia.
Assay [12] relates to RPMI-8226 leukemia.
In assay [13] the test system is OVCAR-8 ovarian.
The subject of assay [14] is OVCAR-5 ovarian.
Assay [15] has as its system OVCAR-4 ovarian.
In assay [16] the test system is SK-OV-3 ovarian.
For assay [17], the system named is IGROV1 ovarian.
Assay [18] deals with OVCAR-3 ovarian.
Assay [19] concerns HS 578T breast.
Assay [20] relates to NCI/ADR-RES ovarian.

We go through eight compounds from PubChem BioAssay (NCI).

Structures are written as SMILES. This is part of a sample that, as a whole, favours compounds with a hit. Of some 83,000 tested, about 20% had one in any assay.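 Values shown are percent growth following 48 h exposure of cells in 96-well plates to a single concentration of compound; below 10 was considered active.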 Unmarked numbers belong to inactive results. Calls of active or inactive are those of the source.

In the case of `C=C(C)[C@@H]1CC[C@]2(C(=O)NC(COC(=O)C(Cl)Cl)(COC(=O)C(Cl)Cl)COC(=O)C(Cl)Cl)CC[C@]3(C)[C@H](CC[C@@H]4[C@@]5(C)CC[C@H](OC(C)=O)C(C)(C)[C@@H]5CC[C@]43C)[C@@H]12`, the growth in [1] was 76.5%; in [2] it was 57.7%; in [3], 37%; in assay [4], 55.4%; in [5], 75.8%; in assay [6], 51.1%. Moreover, the growth in assay [7] was 48.4%; in assay [8], 99.5%; in assay [9], 18.3%; in assay [10] it was 6.2% (active); in assay [11] it was 20.4%; in [12], 2.68% (active). Further, the growth is 73.6% in assay [13]; 80.7% in assay [14]; 54.5% in [15]; 82.1% in [16]; 84.3% in assay [17]; 57.5% in assay [18]. Besides, the values for the growth in assay [19] and in [20] were 71.5% and 71%, respectively.
Turning to `COc1cc(/C=C2\CN(C(=O)OC(C)(C)C)C/C(=C\c3ccc(O)c(OC)c3)C2=O)ccc1O`, the growth was 86.2% in assay [1]; 92.8% in assay [2]; 88.9% in assay [3]; 81% in assay [4]; 105% in assay [5]; 100% in assay [6]. For the same compound, the growth is 74.2% in [7]; 104% in [8]; 101% in [9]; 47.4% in assay [10]; 79.9% in [11]; 71.8% in [12]. In addition, the growth in assay [13] is 89.6%; in assay [14], 107%; in [15], 97.6%; in [16] it was 105%; in assay [17] it was 110%; in assay [18] it was 98.6%. Also, the growth in assay [19] is 91.3%; in [20] it was 102%.
With `O=C1Nc2ccc(Br)cc2/C1=N/c1nc(-c2ccccc2)cs1`, the growth in assay [1] is 88%; in assay [2], 66.8%; in [3] it was 96%; in assay [4] it was 63.9%; in assay [5], 109%; in assay [6], 94.8%. Also, the growth is 70.7% in assay [7]; 78.9% in [8]; 101% in assay [9]; 59.2% in assay [10]; 85.2% in assay [11]; 75.6% in assay [12]. For the same compound, the growth is 89.1% in [13]; 108% in assay [14]; 80.5% in [15]; 60.7% in assay [16]; 84% in [17]; 75% in [18]. For the same compound, the growth is 90.3% in assay [19] and 103% in assay [20].
Consider `CC(=O)Oc1ccccc1C(=O)Nc1ncc([N+](=O)[O-])s1`, for which the growth is -30.1% (active) in [1]; 34.7% in assay [2]; 15.4% in assay [3]; 16.2% in assay [4]; 19.4% in [5]; 55.8% in [6]. In addition, the growth in assay [7] is 10.7%; in [8], -40.2% (active); in assay [9], 13.9%; in assay [10], -9.45% (active); in assay [11], 13.1%; in assay [12] it was 7.09% (active). Besides, the growth in assay [13] is 51.3%; in [14], 63.3%; in [15], 55.2%; in [16], 85.5%; in [17], 26.2%; in assay [18], 5.56% (active). Also, the growth is 15.6% in [19] and 20.6% in assay [20].
As for `COc1ccc(C(=O)OC2C(OC3C(O)COC(O[C@H]4C[C@H]5[C@@H]6CC=C7C[C@@H](O)CC[C@]7(C)[C@H]6CC[C@]5(C)[C@H]4[C@H](C)C(=O)CCC(C)C)C3OC(N)=O)OCC(O)C2O)cc1` (stereo not given in full), the growth was -62% (active) in assay [1]; 19.5% in assay [2]; 44.7% in assay [3]; -39% (active) in assay [4]; -1.71% (active) in assay [5]; 40.5% in assay [6]. Also, the growth in assay [7] is -36.7% (active); in assay [8], -80.1% (active); in assay [9], -25.8% (active); in assay [10], -42.3% (active); in [11], -14.1% (active); in assay [12], -32.8% (active). The growth was 25.3% in assay [13]; 36.3% in assay [14]; 44.1% in assay [15]; -37.2% (active) in [16]; 19.5% in [17]; 58.3% in [18]. Further, the growth is -29.9% (active) in assay [19] and 86.2% in assay [20].
With `COc1ccc(C(=O)OC2C(OC3C(O)COC(O[C@H]4C[C@H]5[C@@H]6CC=C7C[C@@H](O)CC[C@]7(C)[C@H]6CC[C@]5(C)[C@H]4[C@H](C)C(=O)CCC(C)C)C3OC(=O)C(C)C)OCC(O)C2O)cc1` (stereo not given in full), the growth in assay [1] is -37.2% (active); in [2] it was 30.2%; in [3], 57.3%; in [4] it was -15.2% (active); in [5], 8.54% (active); in [6] it was 36.6%. The growth in assay [7] is 3.21% (active); in assay [8], -61.2% (active); in assay [9], -21.8% (active); in [10], -34.8% (active); in [11], 5.59% (active); in [12] it was -27.4% (active). The growth in [13] was 36.3%; in [14] it was 42%; in assay [15], 60.9%; in assay [16], -21.1% (active); in assay [17], 37.2%; in assay [18], 60.5%. Besides, the growth in assay [19] was -2.09% (active); in assay [20], 75%.
Regarding `O=c1c2cc(Cl)ccc2oc2ccc(OCCCCCN3CCCCC3)cc12`, the growth in assay [1] is 64.8%; in assay [2], 70.3%; in [3], 65.1%; in assay [4], 60.7%; in assay [5], 69.2%; in assay [6] it was 94.8%. Besides, the growth is 70.8% in assay [7]; 75.6% in assay [8]; 39.8% in assay [9]; 25.2% in [10]; 7.54% (active) in assay [11]; 38% in assay [12]. The growth is 55.1% in [13]; 75.4% in assay [14]; 80.6% in [15]; 98.3% in assay [16]; 72% in assay [17]; 67.1% in assay [18]. The results for the growth in assay [19] and in assay [20] were 80.5% and 71%, respectively.
Consider `CC1=C(/C=C/C(C)=C/C=C(C(=O)O)\C(C)=C\C(=O)O)C(C)(C)CCC1`, for which the growth is 94.7% in assay [1]; 124% in assay [2]; 92% in assay [3]; 92.7% in [4]; 98% in [5]; 99.9% in assay [6]. Further, the growth in assay [7] is 117%; in assay [8] it was 91.2%; in [9] it was 93.3%; in assay [10], 86.3%; in [11] it was 95.7%; in [12], 92%. For the same compound, the growth in [13] is 99.4%; in [14], 97%; in assay [15], 115%; in assay [16], 103%; in assay [17], 99.2%; in assay [18], 110%. The values for the growth in assay [19] and in assay [20] were 105% and 102%, respectively.
